# Assay results from PubChem BioAssay (NCATS).
# Results filed as inconclusive are left out. Entries that show only a call come without a potency. The source made the active and inactive calls. Unless noted, calls follow the shape of the full dose curve.
# Tested on: not listed separately
# Assay: Natriuretic polypeptide receptor (hNpr1) antagonism - Pilot counterscreen GloSensor control cell line (AID 1347045)
# Conditions: HEK293 cGMP GloSensor cells, SNP-stimulated luminescence, 20 min; series mostly up to 38.3 µM
# Outline: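 HEK293 cGMP GloSensor cells preloaded 2 h with 2% GloSensor reagent, then compound 30 min before baseline luminescence read. Stimulated with 50 uM sodium nitroprusside, 20 min at room temperature, then read again; counterscreen for Npr1 antagonism.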
row,Structure (SMILES),Potency
1,NCc1cc(=O)[nH]o1,inactive
2,NC(CP(=O)(O)O)C(=O)O (stereo unspecified),inactive
3,COc1cc(C(O)CN)ccc1O (stereo unspecified),inactive

# Molecular target: Atrial natriuretic peptide receptor 1 (Homo sapiens) (UniProt P16066)
# Sequence (P16066 whole entry, looked up): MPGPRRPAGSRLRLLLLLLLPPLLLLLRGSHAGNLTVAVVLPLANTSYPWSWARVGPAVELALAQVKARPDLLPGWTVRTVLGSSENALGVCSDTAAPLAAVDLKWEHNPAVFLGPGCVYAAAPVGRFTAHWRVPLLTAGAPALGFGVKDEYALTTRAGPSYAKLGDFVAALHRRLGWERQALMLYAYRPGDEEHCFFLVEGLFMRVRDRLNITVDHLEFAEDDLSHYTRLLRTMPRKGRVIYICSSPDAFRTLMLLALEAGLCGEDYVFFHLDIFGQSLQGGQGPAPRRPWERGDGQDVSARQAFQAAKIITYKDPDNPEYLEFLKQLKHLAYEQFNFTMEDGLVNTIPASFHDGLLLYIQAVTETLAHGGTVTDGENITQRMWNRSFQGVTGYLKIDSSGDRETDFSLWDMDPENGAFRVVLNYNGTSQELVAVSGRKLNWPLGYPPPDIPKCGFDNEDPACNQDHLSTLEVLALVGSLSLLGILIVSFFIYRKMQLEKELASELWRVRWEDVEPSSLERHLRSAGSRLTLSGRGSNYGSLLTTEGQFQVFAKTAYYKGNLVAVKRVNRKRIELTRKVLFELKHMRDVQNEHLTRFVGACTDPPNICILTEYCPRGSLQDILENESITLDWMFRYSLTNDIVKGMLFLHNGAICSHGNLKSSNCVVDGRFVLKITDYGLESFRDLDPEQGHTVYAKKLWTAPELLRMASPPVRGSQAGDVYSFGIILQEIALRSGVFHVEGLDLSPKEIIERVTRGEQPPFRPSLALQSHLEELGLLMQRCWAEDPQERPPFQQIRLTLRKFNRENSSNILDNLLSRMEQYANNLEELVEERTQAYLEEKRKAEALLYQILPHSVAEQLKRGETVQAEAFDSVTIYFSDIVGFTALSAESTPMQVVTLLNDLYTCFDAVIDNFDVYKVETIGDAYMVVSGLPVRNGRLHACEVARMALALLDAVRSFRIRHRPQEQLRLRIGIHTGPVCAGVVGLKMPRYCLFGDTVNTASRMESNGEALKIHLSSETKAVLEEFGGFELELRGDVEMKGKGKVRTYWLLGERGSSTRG
# Assay: Natriuretic polypeptide receptor (hNpr1) antagonism - Pilot screen (AID 1347049);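 also: agonist-evoked cGMP luminescence read 20 min after hNppA addition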
# Conditions: hNpr1 cells, antagonist mode cGMP read-out; series mostly up to 57.5 µM
# Outline: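 HEK293 cells expressing hNpr1 and GloSensor cGMP luciferase, 1500/well, loaded with 2% GloSensor reagent 2 h, compound 30 min at room temperature; luminescence read before and 20 min after 0.1 nM hNppA stimulation.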
row,Structure (SMILES),Potency
1,NCc1cc(=O)[nH]o1,inactive
2,NC(CP(=O)(O)O)C(=O)O (stereo unspecified),inactive
3,COc1cc(C(O)CN)ccc1O (stereo unspecified),inactive

# Molecular target: Atrial natriuretic peptide receptor 2 (Homo sapiens) (UniProt P20594)
# Sequence (P20594 whole entry, looked up): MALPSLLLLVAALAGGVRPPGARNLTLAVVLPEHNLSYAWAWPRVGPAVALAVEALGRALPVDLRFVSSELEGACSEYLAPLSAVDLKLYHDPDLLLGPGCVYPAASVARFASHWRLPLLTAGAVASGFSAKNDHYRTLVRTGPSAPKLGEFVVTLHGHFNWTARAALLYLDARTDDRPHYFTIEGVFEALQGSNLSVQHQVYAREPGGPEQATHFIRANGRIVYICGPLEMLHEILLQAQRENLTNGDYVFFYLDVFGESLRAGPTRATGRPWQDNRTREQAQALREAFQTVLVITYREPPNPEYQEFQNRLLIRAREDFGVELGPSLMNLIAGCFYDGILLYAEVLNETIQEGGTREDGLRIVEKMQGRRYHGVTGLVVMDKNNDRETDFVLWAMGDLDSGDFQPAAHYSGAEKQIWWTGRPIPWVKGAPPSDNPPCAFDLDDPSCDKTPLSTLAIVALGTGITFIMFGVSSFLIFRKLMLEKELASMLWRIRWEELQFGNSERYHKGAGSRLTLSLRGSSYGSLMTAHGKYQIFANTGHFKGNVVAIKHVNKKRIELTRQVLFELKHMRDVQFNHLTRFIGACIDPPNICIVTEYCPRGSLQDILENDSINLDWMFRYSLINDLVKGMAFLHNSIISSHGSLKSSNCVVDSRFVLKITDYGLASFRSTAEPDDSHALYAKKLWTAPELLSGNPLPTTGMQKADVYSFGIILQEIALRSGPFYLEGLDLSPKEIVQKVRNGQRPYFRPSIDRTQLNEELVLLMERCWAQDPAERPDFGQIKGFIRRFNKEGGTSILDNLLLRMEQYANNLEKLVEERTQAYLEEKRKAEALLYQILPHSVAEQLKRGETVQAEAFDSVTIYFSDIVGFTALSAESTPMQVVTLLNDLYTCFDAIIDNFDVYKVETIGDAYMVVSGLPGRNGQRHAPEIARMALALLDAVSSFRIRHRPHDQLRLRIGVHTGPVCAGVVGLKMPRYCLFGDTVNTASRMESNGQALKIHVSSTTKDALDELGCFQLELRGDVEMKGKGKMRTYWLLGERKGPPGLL
# Assay: Natriuretic polypeptide receptor (hNpr2) antagonism - Pilot subtype selectivity assay (AID 1347050)
# Conditions: NPR2-expressing cells, cGMP antagonist-mode read-out; series mostly up to 38.3 µM
# Outline: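 HEK293 cells expressing hNpr2 and a GloSensor cGMP luciferase sensor, 1500/well, preloaded 2 h with 2% GloSensor reagent, compound 30 min, then 1 nM hNppC for 20 min. Antagonism from luminescence after versus baseline pre-read; LOPAC in 1:5 titrations.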
row,Structure (SMILES),Potency
1,NCc1cc(=O)[nH]o1,inactive
2,NC(CP(=O)(O)O)C(=O)O (stereo unspecified),inactive
3,COc1cc(C(O)CN)ccc1O (stereo unspecified),inactive

# Tested on: not listed separately
# Assay: NS1 protein of Zika virus - qHTS assay to identify small molecule inhibitors in human HEK 293 cells (AID 1347053; active = well fitted inhibition curve with a large enough effect; also: nearly all actives have a fitted effect of over 55% in size; also: potency is read from the fitted curve at half-maximal effect)
# Conditions: HEK293 ZIKV MR766 infection, NS1 TR-FRET, 24 h; series mostly up to 46.1 µM
# Outline: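 HEK 293 cells pretreated with compound for 1 h, then infected with ZIKV MR766 (MOI 0.5) for 24 h at 37 C. NS1 detected by TR-FRET with two anti-NS1 antibodies; normalized to uninfected (0%) and infected (100%) wells.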
row,Structure (SMILES),Potency
1,C[C@]12CC[C@H]3[C@@H](CCC4=CC(=O)CC[C@@]43C)[C@H]1CC[C@H]2OC(=O)CCC1CCCC1,inactive
2,NCc1cc(=O)[nH]o1,inactive
3,c1cc2c(cc1[C@H]1OC[C@H]3[C@H]1CO[C@H]3c1ccc3c(c1)OCO3)OCO2,inactive
4,C[C@@H]1CC[C@@]2(OC1)O[C@H]1C[C@H]3[C@@H]4CC=C5C[C@@H](O[C@@H]6O[C@H](CO)[C@@H](O[C@@H]7O[C@@H](C)[C@H](O)[C@@H](O)[C@@H]7O)[C@H](O)[C@@H]6O[C@@H]6O[C@@H](C)[C@H](O)[C@@H](O)[C@@H]6O)CC[C@]5(C)[C@@H]4CC[C@]3(C)[C@@H]1[C@H]2C,3720 nM (active)
5,Nc1ccc(N=Nc2ccccc2)cc1,inactive
6,CC(C)(O)C(=O)Nc1ccc([N+](=O)[O-])c(C(F)(F)F)c1,inactive
7,CC=C(C)C(=O)N[C@@H](c1ccccc1)[C@@H](O)C(=O)O[C@H]1C[C@@]2(O)[C@@H](OC(=O)c3ccccc3)[C@@H]3[C@]4(OC(C)=O)CO[C@@H]4C[C@H](O)[C@@]3(C)C(=O)[C@H](OC(C)=O)C(=C1C)C2(C)C,3.3 nM (active)
